Assay results: PubChem BioAssay AID1851 (National Center for Advancing Translational Sciences (NCATS), 2009)
Out of some 16,000 compounds screened, about 4,000 (25%) were called active. About 26% were inconclusive and are not listed. Calls come from the whole dose curve; as a rule, active = well fitted curve in the direction sought with a large enough effect; inconclusive = small, poorly fitted or top-dose-only effect, or effect the other way; inactive = no such curve, though single readings can be large or run the other way. Only a sample is shown.

Each compound was assayed against Cytochrome P450 2C9 (Homo sapiens) (UniProt P11712) (assay: Cytochrome panel assay with activity outcomes). Conditions: recombinant CYP, pro-luciferin dealkylation, luminescence, p450-cyp2c9; series mostly up to 57.1 µM.
Sequence of Cytochrome P450 2C9 (Homo sapiens) (P11712 whole entry, looked up): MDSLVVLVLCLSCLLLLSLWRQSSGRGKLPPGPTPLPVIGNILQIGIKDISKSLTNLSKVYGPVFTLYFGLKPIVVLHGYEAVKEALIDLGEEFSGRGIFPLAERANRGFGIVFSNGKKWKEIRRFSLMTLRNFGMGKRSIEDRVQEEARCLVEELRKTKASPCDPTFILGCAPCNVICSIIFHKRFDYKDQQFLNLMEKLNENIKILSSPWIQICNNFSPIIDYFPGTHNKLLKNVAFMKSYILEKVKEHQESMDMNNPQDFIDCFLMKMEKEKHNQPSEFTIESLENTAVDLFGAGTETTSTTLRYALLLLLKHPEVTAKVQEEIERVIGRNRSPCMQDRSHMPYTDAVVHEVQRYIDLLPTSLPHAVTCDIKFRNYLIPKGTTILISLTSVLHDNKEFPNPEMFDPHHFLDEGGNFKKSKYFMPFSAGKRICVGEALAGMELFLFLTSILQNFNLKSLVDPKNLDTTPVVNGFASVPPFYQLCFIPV
% is set by controls: 0 for no effect and ±100 for the full control effect.

Row | SMILES | AC50 | activity, negative = inhibition
1 | CS(=O)(=O)N1CCC2(CCCN(c3ccncc3)C2)CC1 | 0.0794 µM (active) | 
2 | CCNc1ncc2nc(-c3ccccc3)c(=O)n(CCC#N)c2n1 | inactive | 
3 | O=C(c1cccc(F)c1)N1CCC[C@@]2(CCN(C(c3ccccc3)c3ccccc3)C2)C1 | inactive | 
4 | O=C1OCCC1Sc1nnnn1-c1ccccc1 (stereo unspecified) | inactive | 
5 | O=C(Nc1ccccc1)OC[C@H](CN1CCCCC1)OC(=O)Nc1ccccc1 | inactive | 
6 | O[C@H](CN1CCN(c2cccc(Cl)c2)CC1)C(c1ccccc1)c1ccccc1 | inactive | 
7 | CS(=O)(=O)N1CCC[C@@]2(CCN(c3ncccn3)C2)C1 | inactive | 
8 | COc1cccc(NC(=S)NNC(=O)C(C)n2nc(C)c([N+](=O)[O-])c2C)c1 (stereo unspecified) | 5.01 µM (active) | 
9 | CO[C@H]1COC(=O)C/C=C\[C@@H](C)COC(=O)[C@@H](OCc2ccccc2)/C=C\[C@@H]1C |  | -24.9% [at 11.4 µM] (inactive)
10 | CCN(CC)CCC(=O)Nc1ccc2c(c1)N(C(=O)CN(CC)CC)c1ccccc1CC2 | inactive | 
11 | CC1CSc2nc3sc4c(c3c(=O)n21)CCCC4 (stereo unspecified) | 14.1 µM (active) | 
12 | CC1(CC(=O)O)O[C@H]2CCCCC[C@H]2O1 (stereo partly specified) (tested in a mixture with another compound) |  | 1.04% [at 11.4 µM] (inactive)
13 | C#CCCCO/N=C1/C[C@@H](O)[C@@H](O)[C@@H]2[C@@H]3C(=O)N(Cc4ccccc4)C(=O)[C@H]3CC[C@H]12 |  | -13.5% [at 11.4 µM] (inactive)
14 | Cc1ccccc1C(=O)c1cccn1CC(=O)NCc1ccco1 | inactive | 
15 | CCC(=O)O[C@@H]1[C@H](C)O[C@H](O[C@H]2[C@@H](N(C)C)[C@H](O)[C@@H](O[C@@H]3[C@@H](CC=O)C[C@@H](C)[C@@H](O)/C=C\C=C/C[C@@H](C)OC(=O)C[C@@H](OC(=O)CC)[C@H]3OC)O[C@H]2C)C[C@]1(C)O | inactive | 
16 | O=C(Nc1cccc(F)c1)/C(=C\c1ccco1)NC(=O)c1cccs1 | 31.6 µM (active) | 
17 | C[C@H]1CN(S(=O)(=O)c2cccc3cnccc23)CCN1 | inactive | 
18 | O=C(c1cccc(F)c1)N1CCC2(CCCN(Cc3ccccc3)C2)CC1 | inactive | 
19 | CC(C)[C@@H]1[C@H]2CC[C@H](C2)[C@H]1N | inactive | 
20 | O=C1CC(NCCC2=CCCCC2)C(=O)N1c1cccc(Cl)c1Cl (stereo unspecified) | 14.1 µM (active) | 
21 | Cc1nc2cnc(Oc3ccccc3)nc2n(C)c1=O | inactive | 
22 | C/C(=N/NS(=O)(=O)c1ccc(C)cc1)c1cccc(NC(=O)c2cccc(Cl)c2)c1 | 3.98 µM (active) | 
23 | CCCC1C(=O)N(c2ccccc2)C1c1ccccc1 (stereo unspecified) | 10 µM (active) | 

Row | SMILES | AC50 | activity, negative = inhibition
24 | Cc1cc(C)nc(NC(=O)CCCC(=O)O)c1 | inactive | 
25 | NS(=O)(=O)c1cc2c(cc1Cl)N[C@@H](C(Cl)Cl)NS2(=O)=O | inactive | 
26 | CCOC(=O)CCCN |  | 4.7% [at 11.4 µM] (inactive)
27 | CC(C)=CCC/C(C)=C/CO/N=C1/C[C@@H](O)[C@@H](O)[C@@H]2[C@H]3C(=O)N(c4ccc(F)cc4F)C(=O)[C@@H]3CC[C@@H]12 |  | -4.09% [at 11.4 µM] (inactive)
28 | CN(C)c1ccc(-c2nccc(NCCN3CCOCC3)n2)cc1 |  | 5.77% [at 2.29 µM] (inactive)
29 | CCc1c2c(nc3cccc(SC)c13)COC2 | inactive | 
30 | CC1CCCC(NC(=O)C2CCN(S(=O)(=O)N3CCOCC3)CC2)C1C (stereo unspecified) | inactive | 
31 | O=C1CCCc2ccccc2N1Cc1cccc(Cl)c1 | 5.01 µM (active) | 
32 | CCCCOC(=S)NC(=O)c1sc2ccccc2c1Cl | 0.282 µM (active) | 
33 | CCOC(=O)N/N=C1/C[C@@H](O)[C@@H](O)[C@@H]2[C@@H]3C(=O)N([C@@H](C)c4ccccc4)C(=O)[C@H]3CC[C@@H]12 |  | 20.5% [at 11.4 µM] (inactive)
34 | Cc1nn(-c2nc3ccccc3[nH]2)c(N)c1-c1ccc(Cl)cc1 | 3.98 µM (active) | 
35 | CCOc1cc(/C=C2\C(=O)N(Cc3ccc(C)cc3)C(C)=C2C(=O)OC)ccc1O | 1.41 µM (active) | 
36 | COc1cc(/C=N/NC(N)=O)c(Br)cc1OCC(=O)Nc1ccccc1C | 3.16 µM (active) | 
37 | Cc1cc(C)n(-c2ccc(F)cc2)c(=O)c1C(=O)O | inactive | 
38 | COc1c(C)c2c(c(O)c1C/C=C(\C)CCC(=O)O)C(=O)OC2 | inactive | 
39 | OC(Cc1nc2ccccc2[nH]1)c1ccccc1Cl (stereo unspecified) | 14.1 µM (active) | 
40 | CS(=O)(=O)Nc1cccc(-c2cc(NCc3ccccc3)ncn2)c1 |  | 22.3% [at 2.29 µM] (inactive)
41 | COc1ccc(-n2c(=O)c(-c3ccccc3)nc3cnc(N4CCOCC4)nc32)cc1 | inactive | 
42 | COc1ncc2nc(CCc3ccccc3)c(=O)n(CCC#N)c2n1 | inactive | 
43 | Cc1c(Cl)cccc1NC(=O)c1ccc(-n2ccnc2)nc1 | 0.0794 µM (active) | 
44 | COC(=O)N1CCC2(CCCN(C(=O)Nc3ccc(OC)cc3)C2)CC1 | inactive | 
45 | O=C(Nc1ccn(Cc2ccccc2F)n1)c1ccc(COc2cc(Cl)ccc2Cl)o1 | 0.447 µM (active) | 
46 | COc1cc(/C=N\Nc2nc3ccccc3[nH]2)cc(OC)c1OC | 15.8 µM (active) | 

Row | SMILES | AC50 | activity, negative = inhibition
47 | COc1ccc(-c2nc3cnc(N(C)C)nc3n(C[C@H]3CCCO3)c2=O)cc1 | inactive | 
48 | CO[C@@H]1COC(=O)C/C=C\[C@@H](C)COC(=O)[C@H](Cc2ccccc2)NC(=O)C/C=C\[C@H]1C |  | -17.6% [at 11.4 µM] (inactive)
49 | O=c1c(-c2ccc(F)cc2)nc2cnc(N3CCNCC3)nc2n1C1CC1 | 1 µM (active) | 
50 | O=c1[nH][nH]c(C(F)(F)F)c1C=Nc1ccccc1Cl | inactive | 
51 | CCCn1c(-c2cccs2)nc2nc3ccccc3nc21 | 10 µM (active) | 
52 | O=C(c1cccc(F)c1)N1CCC2(CCN(Cc3ccncc3)CC2)CC1 | 2.51 µM (active) | 
53 | COc1cc(/C=C\C(=O)N2CCC=CC2=O)cc(OC)c1OC |  | 17.9% [at 25.6 µM] (inactive)
54 | Cc1cccc(C)c1NC(=O)[C@H](C)N | inactive | 
55 | CS(=O)(=O)N(CC(=O)Nc1cccc(F)c1)c1cccc([N+](=O)[O-])c1 | 3.55 µM (active) | 
56 | C#CCSc1n[nH]c(-c2ccco2)n1 |  | 0.366% [at 11.4 µM] (inactive)
57 | O=[N+]([O-])c1ccc(-c2cnc(SCc3ccccc3Cl)[nH]2)cc1 | 3.98 µM (active) | 
58 | C[C@@H](O)[C@H]1C(=O)N2C(C(=O)O)=C(S[C@@H]3CN[C@H](C(=O)N(C)C)C3)[C@H](C)[C@H]12 | inactive | 
59 | COc1ccc(-c2cc(C(F)(F)F)nc(SCc3cccc(C(=O)O)c3)n2)cc1 | 7.94 µM (active) | 
60 | CN(C)c1nc(-c2ccoc2)nc2ccccc12 |  | 21.3% [at 2.29 µM] (inactive)
61 | CCOc1ccc(CCNC(=O)C2CCN(S(=O)(=O)CC)CC2)cc1OCC | inactive | 
62 | Nc1ccccc1CCCC(=O)O |  | 1.29% [at 11.4 µM] (inactive)
63 | CCN1C(=O)[C@H]2[C@H]3[C@H](O)[C@H](O)C/C(=N/O[C@@H]4O[C@@H](COC(C)=O)[C@@H](OC(C)=O)[C@@H](OC(C)=O)[C@H]4OC(C)=O)[C@@H]3CC[C@@H]2C1=O |  | 19.4% [at 11.4 µM] (inactive)
64 | COC(=O)C1=C(C)Nc2ncnn2C1c1cccnc1 (stereo unspecified) | inactive | 
65 | COCC(=O)N1CCC2(CC1)CN(c1ccccn1)C2 | inactive | 
66 | CN1CCCC[C@@H]1CCN1c2ccccc2Sc2ccc(S(C)=O)cc21 (stereo partly specified) | inactive | 
67 | CO[C@H]1COC(=O)C/C=C\[C@H](C)COC(=O)[C@@H](C)NC(=O)C/C=C\[C@@H]1C |  | -24.8% [at 11.4 µM] (inactive)
68 | COc1ccc2c(c1)c(CC(=O)OCC(=O)O)c(C)n2C(=O)c1ccc(Cl)cc1 |  | -5.28% [at 25.6 µM] (inactive)
69 | CCC1CCc2c(c3ccccc3[nH]c2=O)O1 (stereo unspecified) | inactive | 

Row | SMILES | AC50 | activity, negative = inhibition
70 | C/C(CC(=O)NCc1ccco1)=N\NC(=O)Cc1ccccc1 | inactive | 
71 | COc1ccc(NC(=O)C23CC4CC(C2)CC(n2cnc(Br)n2)(C4)C3)c(C)c1 | inactive | 
72 | Cc1nc(NC(=O)c2ccccc2)sc1-c1csc(Nc2ccc(Cl)cc2Cl)n1 | inactive | 
73 | CN1c2ccccc2Oc2c(c(=O)n(C)c(=O)n2C)C1c1cccc([N+](=O)[O-])c1 (stereo unspecified) | 4.47 µM (active) | 
74 | C/C(CCN1CCc2nc(-c3ccccc3)c(-c3ccccc3)cc2C1)=N\OC[C@@H](O)[C@@H]1O[C@@H]2OC(C)(C)O[C@@H]2[C@H]1O |  | -8.77% [at 11.4 µM] (inactive)
75 | O=C(O)CSCCc1ccccc1 |  | 29.1% [at 11.4 µM] (inactive)
76 | O=C(O)c1ccccc1C(=O)Nc1ccc(S(=O)(=O)Nc2nccs2)cc1 |  | -19.3% [at 25.6 µM] (inactive)
77 | CC(C)CC(C(=O)OCC(=O)Nc1ncc(Cl)cc1Cl)N1C(=O)c2ccccc2C1=O (stereo unspecified) | 7.08 µM (active) | 
78 | O=c1cnc2cnc(Nc3ccccc3)nc2n1C[C@H]1CCCO1 | inactive | 
79 | CC(=O)NCCNc1cc(-c2ccccc2C)ncn1 |  | 5.2% [at 2.29 µM] (inactive)
80 | CN[C@@H](c1ccncc1)[C@@H](NC)c1ccncc1 |  | -8.04% [at 11.4 µM] (inactive)
81 | COc1ccccc1CNc1cc(-c2ccc(C(=O)N(C)C)cc2)ncn1 |  | 10% [at 2.29 µM] (inactive)
82 | CCc1cccc(C)c1NC(=O)CSc1nc2ccc(N3C(=O)c4ccccc4C3=O)cc2s1 | 3.55 µM (active) | 
83 | O=C(O)c1cccc(OCCO)c1 |  | -19% [at 11.4 µM] (inactive)
84 | CN(CCCNC(=O)C1CCC(=O)N1Cc1ccccc1Cl)c1ccccc1 (stereo unspecified) | inactive | 
85 | NCCNc1ncnc2ccc(Cl)cc12 |  | 6.44% [at 11.4 µM] (inactive)
86 | COC(=O)N1CCC2(CCCN(Cc3ccccc3OC)C2)CC1 | inactive | 
87 | CS(=O)(=O)Nc1ccc([N+](=O)[O-])cc1Oc1ccccc1 | 3.16 µM (active) | 
88 | CON(c1nc(N(C)C)nc(N(C)C)n1)S(=O)(=O)c1ccccc1Cl | 11.2 µM (active) | 
89 | COc1ccc(S(=O)(=O)NCc2ccc(C(=O)N3CCN(c4ccccn4)CC3)cc2)cc1 | 3.98 µM (active) | 
90 | S=C(Nc1ccccc1)Nc1ccccc1C#Cc1ccccc1 | 3.98 µM (active) | 
91 | Cc1ccc(S(=O)(=O)N[C@@H](CCc2ccccc2)CC(=O)C(C)(C)C)cc1 | 3.98 µM (active) | 
